Data on 16 molecules can be found in PubChem BioAssay (NCI).

Structures are written as SMILES. About 83,000 compounds went through this panel and 20% of them were active in at least one assay; those are over-represented in the sample as a whole.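 Results are percent growth after 48 hours of single-concentration exposure. 100 means growth as in untreated cells, lower positive values show inhibition; negative values down to -100 show cell death.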 A number with no mark means an inactive call. Activity calls are given as the source filed them. The calls were made as follows: active = growth percent below 10; inactive = the rest.

Test systems include DU-145 prostate; K-562 leukemia; MDA-MB-231 breast; RXF 393 renal; SF-268 CNS; SF-295 CNS; SF-539 CNS; UACC-257 melanoma; M14 melanoma; MALME-3M melanoma.
Assay in all cases: NCI-60 one-dose screen, 48 h (100 = growth as untreated, 0 = no growth, -100 = all killed)
Conditions in all cases: 10 µM

In the case of `O=C(CCc1ccccc1)N1CCN(C(=O)CCc2ccccc2)CC1`, the growth in the test on DU-145 prostate is 140%; with K-562 leukemia, 108%; in the test on MDA-MB-231 breast it was 90.8%; with RXF 393 renal, 109%; with SF-268 CNS, 117%; in the test with SF-295 CNS, 111%. The values for the growth in the test on SF-539 CNS, in the test with UACC-257 melanoma and in the test with M14 melanoma were 104%, 92.6% and 95.9%, respectively.
Consider `CC(C)CCN(CCCNc1c2c(nc3cc(Cl)ccc13)CCCC2)CCC(C)C`, for which the growth in the test on DU-145 prostate is 72.1%; with K-562 leukemia it was 22.7%; in the test with MDA-MB-231 breast it was 21.8%; in the test on RXF 393 renal, 59.9%; in the test on SF-268 CNS, 73.9%; in the test with SF-295 CNS, 66.7%. For the same molecule, the growth in the test with SF-539 CNS is 69.8%; with UACC-257 melanoma, 71.4%; in the test on M14 melanoma it was 4.03% (active).
On to `CC[C@@]1(C(N)=O)CC2C=CC1C2` (some centres undefined), for which the growth in the test on DU-145 prostate is 113%; in the test with K-562 leukemia, 92.6%; in the test on MDA-MB-231 breast, 109%; with RXF 393 renal, 112%; in the test on SF-268 CNS it was 119%; in the test with SF-295 CNS it was 110%. Further, the growth is 111% in the test with SF-539 CNS, 118% in the test with UACC-257 melanoma and 102% in the test with M14 melanoma.
Take `COc1ccc(C2=Cc3ccc(OC(C)=O)cc3OC2)cc1`: the growth with DU-145 prostate was 90.2%; in the test on K-562 leukemia, 72.3%; in the test with MDA-MB-231 breast, 52.5%; with RXF 393 renal, 94.7%; with SF-268 CNS, 87.9%; in the test on SF-295 CNS it was 104%. Also, the values for the growth with SF-539 CNS, in the test on UACC-257 melanoma and with M14 melanoma were 85.7%, 99.7% and 122%, respectively.
For `O=C(NCc1cn(Cc2cccc(Oc3ccccc3)c2)nn1)c1cccnc1Nc1ccccc1`, the growth in the test on DU-145 prostate was 59.8%; with K-562 leukemia, 31.9%; in the test with MDA-MB-231 breast it was 63.7%; with RXF 393 renal it was 33.6%; with SF-268 CNS it was 60.5%; in the test on SF-295 CNS it was 50.1%. The growth in the test with SF-539 CNS is 54.5%; with UACC-257 melanoma, 77%; in the test on M14 melanoma, 33.6%.
As for `O=C(N/N=C/c1ccccc1O)c1ccccc1`, the growth with DU-145 prostate is 32.4%; in the test on K-562 leukemia, 15.8%; with MDA-MB-231 breast, 32.5%; in the test with RXF 393 renal, 41.2%; with SF-268 CNS it was 30%; with SF-295 CNS, 26%. The growth in the test with SF-539 CNS is 27.9%; with UACC-257 melanoma it was -8.71% (active); with M14 melanoma, 26.5%.
Take `COc1cc(NS(C)(=O)=O)ccc1Nc1c2ccc(Cl)cc2nc2c(OC)cccc12`: the growth in the test on DU-145 prostate is -43.6% (active); in the test with K-562 leukemia, 13.4%; in the test with MDA-MB-231 breast, 62.6%; in the test on RXF 393 renal, -11.3% (active); in the test on SF-268 CNS it was 9.76% (active); in the test on SF-295 CNS, 14.5%. Moreover, the results for the growth in the test with SF-539 CNS, in the test on UACC-257 melanoma and in the test with M14 melanoma were -53.8% (active), 34.2% and 14.1%, respectively.
With `Cc1cc(=O)oc2cc(OCc3cn(CC(O)CO)nn3)ccc12` (centres undefined), the growth with DU-145 prostate is 103%; with K-562 leukemia, 96.1%; with MALME-3M melanoma it was 109%; with MDA-MB-231 breast it was 104%; in the test on SF-268 CNS, 109%; in the test with SF-295 CNS, 107%. In addition, the growth in the test with SF-539 CNS was 95.9%; in the test on UACC-257 melanoma, 112%; in the test with M14 melanoma, 106%.
Turning to `Oc1[nH]c2ccccc2c1/C=c1/cc2c(c(-c3ccc(C(F)(F)F)cc3)n1)=Nc1ccccc1-2`, the growth was 62.5% in the test on DU-145 prostate; 22.8% with K-562 leukemia; 45.6% with MDA-MB-231 breast; 56.1% in the test with RXF 393 renal; 79.1% with SF-268 CNS; 37% with SF-295 CNS. Also, the growth in the test with SF-539 CNS is 83.5%; in the test on UACC-257 melanoma, 82.4%; in the test with M14 melanoma, 33.5%.
As for `Cc1ccc(S(=O)(=O)N2CCc3ccccc3CC2)cc1`, the growth in the test with DU-145 prostate was 84.1%; in the test on K-562 leukemia it was 63.9%; in the test on MDA-MB-231 breast, 83.7%; in the test on RXF 393 renal, 80.3%; in the test on SF-268 CNS it was 97.5%; with SF-295 CNS, 73%. For the same molecule, the growth was 97% in the test on SF-539 CNS, 52.7% with UACC-257 melanoma and 80.6% in the test on M14 melanoma.
Consider `Nc1c(C(=O)Nc2ccccc2F)sc2nc3c(cc12)C(=O)CCC3`, for which the growth with DU-145 prostate is 8.4% (active); in the test with K-562 leukemia, 26.3%; in the test on MDA-MB-231 breast, 48.9%; in the test on RXF 393 renal, 9.63% (active); with SF-268 CNS it was 54.9%; in the test on SF-295 CNS, 3.17% (active). For the same molecule, the growth is 10.5% in the test with SF-539 CNS, 66.9% in the test on UACC-257 melanoma and 19.2% in the test with M14 melanoma.
Consider `Oc1ccc(/C=N\Nc2ccccn2)c(O)c1`, for which the growth in the test with DU-145 prostate was 11.1%; in the test on K-562 leukemia it was 24.3%; in the test with MDA-MB-231 breast it was 37.8%; in the test with RXF 393 renal it was 28.5%; in the test on SF-268 CNS it was 16.4%; in the test on SF-295 CNS it was -4.28% (active). In addition, the values for the growth in the test with SF-539 CNS, with UACC-257 melanoma and in the test with M14 melanoma were -0.82% (active), 30.3% and -36.2% (active), respectively.
As for `COc1cc([C@@H]2c3cc4c(cc3[C@H](SC(=N)N)[C@H]3COC(=O)[C@H]23)OCO4)cc(OC)c1OC`, the growth in the test with DU-145 prostate is 6.78% (active); with K-562 leukemia it was 13.8%; in the test with MDA-MB-231 breast it was -5.46% (active); in the test on RXF 393 renal, 27.1%; in the test on SF-268 CNS, 30.3%; in the test on SF-295 CNS it was -20.4% (active). For the same molecule, the figures for the growth with SF-539 CNS, with UACC-257 melanoma and in the test on M14 melanoma were -22.5% (active), 57.1% and 16.9%, respectively.
With `CCOc1nc(-c2ccccc2)cc2c(O)c(C(=O)NCCCO)[nH]c(=O)c12`, the growth in the test with DU-145 prostate is 100%; in the test with K-562 leukemia it was 111%; in the test with MDA-MB-231 breast it was 102%; in the test on RXF 393 renal it was 63.2%; with SF-268 CNS it was 103%; in the test with SF-295 CNS it was 77.5%. For the same molecule, the growth in the test on SF-539 CNS was 93.9%; in the test on UACC-257 melanoma, 122%; in the test with M14 melanoma it was 94.4%.
Regarding `COc1ccccc1CNCCCN1C(=O)c2ccc3c4c(ccc(c24)C1=O)C(=O)N(CCCNCCNCCCN)C3=O`, the growth in the test on DU-145 prostate is 16.3%; in the test on K-562 leukemia, 10.2%; in the test on MDA-MB-231 breast it was 20.3%; in the test on RXF 393 renal, 25.2%; in the test with SF-268 CNS it was 1.02% (active); in the test with SF-295 CNS, 51.3%. The values for the growth in the test on SF-539 CNS, with UACC-257 melanoma and in the test with M14 melanoma were 14.1%, -6.36% (active) and 46.7%, respectively.
In the case of `COc1cc(/C=C/C(=O)c2cc(-c3ccc(F)cc3)ccc2O)cc(OC)c1OC`, the growth in the test on DU-145 prostate is 91.1%; with K-562 leukemia, 34.5%; in the test on MDA-MB-231 breast it was 60.7%; with RXF 393 renal it was 104%; with SF-268 CNS it was 85.7%; with SF-295 CNS, 95.1%. Besides, the growth with SF-539 CNS was 89%; in the test with UACC-257 melanoma, 68.4%; in the test with M14 melanoma it was 86.2%.
